This note sets out measurements from PubChem BioAssay AID1345085 (National Center for Advancing Translational Sciences (NCATS), 2018).

Records with an inconclusive call do not appear. Values without a mark were called inactive. Activity calls are given as the source filed them. Calls follow the shape of the dose curve; as a rule, active = well fitted cell-killing curve with a large enough effect; inconclusive = small, poorly fitted or top-dose-only effect, or effect the other way; inactive = no such curve, though single readings can be large or run the other way.
% is scaled to controls: 0 for no effect and ±100 for the full control effect; potency is read from the fitted curve at half-maximal effect.

In this test the test system is C33A. As to the kind of experiment: Confirmatory qHTS for gynecologic anti-cancer compounds from libraries of approved drugs and bioactive compounds. Also: nearly all actives have a fitted effect of over 55% in size. As to conditions: gynecologic cancer cell panel viability, ATPlite luminescence, 48 h; series mostly up to 57.6 µM; activity change, negative = viability loss: at the top concentration. The essentials: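 ATP-based luminescent viability (ATPlite) after 48 h drug treatment at 37 °C, 5% CO2, across 57.5 uM–0.977 nM in 1:3 steps. Cells seeded at 1,000 per well 16 h beforehand; IC50 values computed, HEK 293T as selectivity control.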
(In general: qHTS replaces the single test concentration by a dilution series.)
`COc1cc2c(Oc3ccc(-c4cnc(Nc5ccc(F)cc5)n(C)c4=O)cc3F)ccnc2cc1OCCCN1CCOCC1`: the “activity change, negative = viability loss” value was -4.7%. Regarding `O=C1c2c(O)ccc(O)c2C(=O)c2c(NCCNCCO)ccc(NCCNCCO)c21`, the Potency is 0.306 µM (active). In the case of `NC(=O)c1cnc(-c2ccc(C3(N)CCC3)cc2)c(-c2ccccc2)c1`, the Potency was 19.3 µM (active).

Consider `Cc1ccccc1C(OCCN(C)C)c1ccccc1` (stereo not given), for which the “activity change, negative = viability loss” value was 0.202%.

On to `CNC(=O)c1nn(C)c2c1C(C)(C)Cc1cnc(Nc3ccc(N4CCN(C)CC4)cc3)nc1-2`, for which the “activity change, negative = viability loss” value was -11.1%. As for `COc1cc2c(NC3CCN(C(C)C)CC3)nc(C3CCCCC3)nc2cc1OCCCN1CCCC1`, the Potency is 15.3 µM (active). Still for that read-out and setting: the same measure for `CC(Oc1cc(-n2cnc3ccc(CN4CCN(C)CC4)cc32)sc1C(N)=O)c1ccccc1C(F)(F)F` (stereo not given): 5.44 µM (active). Still for that read-out and setting: with `Cc1csc(NC(=O)c2sc3nc4c(c(C(F)(F)F)c3c2N)CCC4)n1` the figure was 1.93 µM (active). Still for that read-out and setting: the same measure for `CCCCc1oc2ccccc2c1C(=O)c1cc(I)c(OCCN(CC)CC)c(I)c1`: 70.8 µM (active); for `CCC1=CC2CN(C1)Cc1c([nH]c3ccccc13)[C@@](C(=O)OC)(c1cc3c(cc1OC)N(C)[C@H]1[C@@](O)(C(=O)OC)[C@H](OC(C)=O)[C@]4(CC)C=CCN5CC[C@]31[C@@H]54)C2` (stereo not given in full): 0.211 µM (active). `Cc1cnc(CNC(=O)c2c(=O)c3ccc(N4CCCN(C)CC4)nc3n3c2sc2ccccc23)cn1`: the activity change, negative = viability loss was -18.8% [at 10.7 µM]. Take `O=c1[nH]c(=O)n([C@H]2C[C@H](O)[C@@H](CO)O2)cc1F`: the Potency is 2.17 µM (active). For the compound `O=C(Nc1cn[nH]c1-c1nc2ccc(CN3CCOCC3)cc2[nH]1)NC1CC1`, the Potency was 13.7 µM (active). As for `CCCC(=O)O[C@]1(C(=O)CCl)[C@@H](C)C[C@H]2[C@@H]3CCC4=CC(=O)C=C[C@]4(C)[C@@]3(F)C(=O)C[C@@]21C`, the “activity change, negative = viability loss” value was -1.58%. Regarding `NC(=O)Nc1cc(-c2cccc(F)c2)sc1C(=O)NC1CCCNC1` (stereo not given), the Potency is 0.485 µM (active). Regarding `CN(c1nccc(=O)[nH]1)C1CCN(c2nc3ccccc3n2Cc2ccc(F)cc2)CC1`, the “activity change, negative = viability loss” value was 15.2%. Turning to `O=C(c1ccc(F)c(F)c1Nc1ccc(I)cc1F)N1CC(O)([C@@H]2CCCCN2)C1`, the Potency is 27.3 µM (active). On to `O=C(/C=C/c1cccc(S(=O)(=O)Nc2ccccc2)c1)NO`, for which the Potency was 2.98 µM (active). As for `O=C(O)C1(Cc2cccc(Nc3nccs3)n2)CCC(Oc2cccc(Cl)c2F)CC1` (stereo not given), the “activity change, negative = viability loss” value was 3.54%. `Oc1cn2c(n1)Nc1ccc(Cl)c(Cl)c1C2`: the “activity change, negative = viability loss” value is -2.44% [at 19.5 µM].
